Where “and” joins values, the source holds several entries; their conditions need not be identical. Equal values may be shown once. Results filed as inconclusive are left out. Calls of active or inactive are those of the source. How the source made its calls: active means hit-call score of the fitted dose curve at least 0.9, where 1 is the maximum; inconclusive means response in the unintended direction; inactive means score below 0.9.
Tests used:
[1] = target: rat CYP2C11, Cyp2c11 (gene 29277) (UniProt P08683); assay: NVS_ADME_rCYP2C11: NovaScreen (NVS) CYP450-related Enzyme Activity (ADME) Assay for rat CYP2C11 (AID 2283118)
Summary of the method: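 Screened first at 10 uM in duplicate, hits followed by concentration-response. Recombinant rat enzyme activity monitored by fluorescence 0.33 h post-dosing, normalised to acetonitrile negative control.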

[2] = target: rat CYP2D1, Cyp2d1 (gene 266684) (UniProt P10633); assay: NVS_ADME_rCYP2D1: NovaScreen (NVS) CYP450-related Enzyme Activity (ADME) Assay for rat CYP2D1 (AID 2283122)
Method: (§1) NVS_ADME_rCYP2D1 is a biochemical, single-readout assay that uses extracted gene-proteins in a cell-free assay. Measurements were taken 0.75 hour after chemical dosing in a 96-well plate.NVS_ADME_rCYP2D1 is one of one assay component(s) measured or calculated from the NVS_ADME_rCYP2D1 assay. It is designed to make measurements of enzyme activity, a form of enzyme reporter, as detected with fluorescence intensity signals by Fluorescence technology.Data from the assay component NVS_ADME_rCYP2D1 was analyzed into 1 assay endpoint. This assay endpoint, NVS_ADME_rCYP2D1, was analyzed in the positive analysis fitting direction relative to Acetonitrile as the negative control and baseline of activity. Using a type of enzyme reporter, loss-of-signal activity can be used to understand changes in the enzymatic activity as they relate to the gene Cyp2d1. Furthermore, this assay endpoint can be referred to as a primary readout, because this assay has produced multiple assay endpoints where this one serves a enzymatic activity function. To generalize the intended target to other relatable targets, this assay endpoint is annotated to the cyp intended target family, where the subfamily is xenobiotic metabolism. […]

rat CYP3A1, gene 25642 = assay: NVS_ADME_rCYP3A1: NovaScreen (NVS) CYP450-related Enzyme Activity (ADME) Assay for rat CYP3A1 (AID 2283126)
Method: as §1, with “NVS_ADME_rCYP3A1” for “NVS_ADME_rCYP2D1”, “0.5” for “0.75”, “plate.NVS_ADME_rCYP3A1” for “plate.NVS_ADME_rCYP2D1”, “NVS_ADME_rCYP3A1,” for “NVS_ADME_rCYP2D1,”, “Cyp3a23/3a1.” for “Cyp2d1.”

[3] = target: human AKT serine/threonine Kinase 1 (AKT1), AKT1 (gene 207) (UniProt P31749); assay: NVS_ENZ_hAKT1: NovaScreen (NVS) Enzymatic Assay for human AKT serine/threonine Kinase 1 (AKT1) (AID 2283138)
Summary of the method: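 Fluorescence and mobility-shift readout of kinase activity, taken 1 h post-dosing in a cell-free format with recombinant protein. Primary screen at 25 uM in duplicate; hits (e.g. 30% inhibition) retested in concentration series topping at 50 uM.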

[4] = target: rat CYP3A2, Cyp3a2 (gene 266682) (UniProt P05183); assay: NVS_ADME_rCYP3A2: NovaScreen (NVS) CYP450-related Enzyme Activity (ADME) Assay for rat CYP3A2 (AID 2283128)
Summary of the method: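 Fluorescence readout of extracted rat CYP3A2 activity 0.5 h post-dose, acetonitrile as negative control. Single-point testing in duplicate at 10 uM, followed by concentration series to a 20 uM maximum for actives.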

[5] = target: human Caspase 10 (CASP10), CASP10 (gene 843) (UniProt Q92851); assay: NVS_ENZ_hCASP10: NovaScreen (NVS) Enzymatic Assay for human Caspase 10 (CASP10) (AID 2283133)
Method: NVS_ENZ_hCASP10 is a biochemical, single-readout assay that uses extracted gene-proteins from E. coli in a cell-free assay. Measurements were taken 1 hour after chemical dosing in a 96-well plate.NVS_ENZ_hCASP10 is one of one assay component(s) measured or calculated from the NVS_ENZ_hCASP10 assay. It is designed to make measurements of enzyme activity, a form of enzyme reporter, as detected with fluorescence intensity signals by Fluorescence technology.Data from the assay component NVS_ENZ_hCASP10 was analyzed into 1 assay endpoint. This assay endpoint, NVS_ENZ_hCASP10, was analyzed in the positive analysis fitting direction relative to DMSO as the negative control and baseline of activity. Using a type of enzyme reporter, loss-of-signal activity can be used to understand changes in the enzymatic activity as they relate to the gene CASP10. Furthermore, this assay endpoint can be referred to as a primary readout, because this assay has produced multiple assay endpoints where this one serves a enzymatic activity function. To generalize the intended target to other relatable targets, this assay endpoint is annotated to the protease intended target family, where the subfamily is cysteine protease. […]

[6] = target: human Acid Phosphatase 1 (ACP1), ACP1 (gene 52) (UniProt P24666); assay: NVS_ENZ_hACP1: NovaScreen (NVS) Enzymatic Assay for human Acid Phosphatase 1 (ACP1) (AID 2283136)
Summary of the method: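 Cell-free fluorescence read-out of phosphatase activity, substrate and product separated by mobility shift, taken 1.5 h after compound addition; protein produced in Sf9. Single 25 uM duplicate screen, followed by concentration series for actives, scored as signal loss relative to DMSO.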

Caspase-3 (Homo sapiens) = Caspase-3 (Homo sapiens) (UniProt P42574); assay: NVS_ENZ_hCASP3: NovaScreen (NVS) Enzymatic Assay for human Caspase 3 (CASP3) (AID 2283139)
Summary of the method: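 Single-concentration screening at 25 uM in duplicate, with concentration-response follow-up to a 50 uM maximum for chemicals passing the threshold. Caspase-3 (human, E. coli-expressed) activity was read as substrate fluorescence after 1 h, with loss of signal relative to DMSO.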

Chain of rat CYP2C11, Cyp2c11 (gene 29277) (P08683 whole entry, looked up): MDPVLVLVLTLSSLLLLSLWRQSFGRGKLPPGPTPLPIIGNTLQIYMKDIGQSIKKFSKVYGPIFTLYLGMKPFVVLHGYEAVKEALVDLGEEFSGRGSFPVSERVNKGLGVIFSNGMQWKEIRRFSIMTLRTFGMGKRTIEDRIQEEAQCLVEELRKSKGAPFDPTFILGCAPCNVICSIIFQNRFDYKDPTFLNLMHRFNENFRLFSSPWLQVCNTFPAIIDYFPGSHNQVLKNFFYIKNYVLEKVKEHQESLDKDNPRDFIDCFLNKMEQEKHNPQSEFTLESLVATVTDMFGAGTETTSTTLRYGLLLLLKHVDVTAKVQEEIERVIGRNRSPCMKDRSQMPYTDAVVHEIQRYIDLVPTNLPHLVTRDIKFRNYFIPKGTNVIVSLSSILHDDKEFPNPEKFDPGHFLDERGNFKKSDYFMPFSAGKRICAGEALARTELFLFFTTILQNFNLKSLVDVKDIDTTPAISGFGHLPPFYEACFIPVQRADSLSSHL
Chain of human AKT serine/threonine Kinase 1 (AKT1), AKT1 (gene 207) (P31749 whole entry, looked up): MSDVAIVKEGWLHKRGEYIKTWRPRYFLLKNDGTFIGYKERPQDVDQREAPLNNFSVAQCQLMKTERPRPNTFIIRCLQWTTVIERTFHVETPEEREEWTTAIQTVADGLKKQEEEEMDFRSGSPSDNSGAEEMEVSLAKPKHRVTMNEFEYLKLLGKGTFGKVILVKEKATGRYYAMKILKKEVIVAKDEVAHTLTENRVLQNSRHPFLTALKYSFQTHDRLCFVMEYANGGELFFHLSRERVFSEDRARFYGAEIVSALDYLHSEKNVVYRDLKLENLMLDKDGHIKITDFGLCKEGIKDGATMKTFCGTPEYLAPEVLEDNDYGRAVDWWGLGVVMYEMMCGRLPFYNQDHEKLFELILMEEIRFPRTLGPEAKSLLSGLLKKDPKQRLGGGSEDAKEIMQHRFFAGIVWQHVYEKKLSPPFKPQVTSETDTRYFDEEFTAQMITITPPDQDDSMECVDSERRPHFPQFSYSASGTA
Chain of human Caspase 10 (CASP10), CASP10 (gene 843) (Q92851 whole entry, looked up): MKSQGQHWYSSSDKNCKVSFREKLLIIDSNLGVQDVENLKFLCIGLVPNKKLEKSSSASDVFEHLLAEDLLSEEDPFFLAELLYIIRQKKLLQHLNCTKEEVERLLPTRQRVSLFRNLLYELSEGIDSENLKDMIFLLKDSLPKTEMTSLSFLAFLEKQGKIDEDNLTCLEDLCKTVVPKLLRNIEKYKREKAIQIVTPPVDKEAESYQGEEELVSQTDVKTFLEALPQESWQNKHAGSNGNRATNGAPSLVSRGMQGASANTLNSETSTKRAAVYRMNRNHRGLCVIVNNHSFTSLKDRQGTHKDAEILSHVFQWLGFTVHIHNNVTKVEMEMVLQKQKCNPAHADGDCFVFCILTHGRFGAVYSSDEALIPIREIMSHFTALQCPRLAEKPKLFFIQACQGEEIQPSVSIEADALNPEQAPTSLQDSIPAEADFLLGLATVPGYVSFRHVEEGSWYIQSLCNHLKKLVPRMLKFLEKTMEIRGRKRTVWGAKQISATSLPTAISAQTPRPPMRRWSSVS
Chain of human Acid Phosphatase 1 (ACP1), ACP1 (gene 52) (P24666 whole entry, looked up): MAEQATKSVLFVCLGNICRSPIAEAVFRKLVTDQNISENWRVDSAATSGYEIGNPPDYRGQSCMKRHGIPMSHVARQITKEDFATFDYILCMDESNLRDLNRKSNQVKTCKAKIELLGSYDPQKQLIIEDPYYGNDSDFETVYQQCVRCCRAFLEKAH
Chain of Caspase-3 (Homo sapiens) (P42574 whole entry, looked up): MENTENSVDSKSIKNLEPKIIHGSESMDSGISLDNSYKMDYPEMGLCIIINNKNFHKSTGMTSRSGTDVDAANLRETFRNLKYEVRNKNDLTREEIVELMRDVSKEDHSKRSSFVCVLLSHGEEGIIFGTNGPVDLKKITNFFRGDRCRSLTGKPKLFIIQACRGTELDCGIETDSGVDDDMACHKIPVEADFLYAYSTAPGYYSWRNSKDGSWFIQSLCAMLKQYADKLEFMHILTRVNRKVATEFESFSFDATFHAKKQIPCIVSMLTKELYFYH
Chain of rat CYP2D1, Cyp2d1 (gene 266684) (P10633 whole entry, looked up): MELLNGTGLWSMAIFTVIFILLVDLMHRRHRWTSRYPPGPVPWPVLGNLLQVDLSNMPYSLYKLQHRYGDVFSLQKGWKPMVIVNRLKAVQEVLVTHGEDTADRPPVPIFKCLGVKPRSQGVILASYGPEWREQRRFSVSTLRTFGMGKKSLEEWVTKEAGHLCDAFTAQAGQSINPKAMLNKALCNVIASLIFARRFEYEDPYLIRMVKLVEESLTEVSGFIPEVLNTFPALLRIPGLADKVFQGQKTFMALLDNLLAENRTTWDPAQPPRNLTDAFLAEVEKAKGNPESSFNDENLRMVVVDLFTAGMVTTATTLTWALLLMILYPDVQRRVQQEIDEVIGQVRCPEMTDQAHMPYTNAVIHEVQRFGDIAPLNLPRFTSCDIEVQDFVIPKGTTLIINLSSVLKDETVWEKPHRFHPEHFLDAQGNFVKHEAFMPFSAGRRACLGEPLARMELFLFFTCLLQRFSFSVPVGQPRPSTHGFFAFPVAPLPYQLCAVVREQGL
Chain of rat CYP3A2, Cyp3a2 (gene 266682) (P05183 whole entry, looked up): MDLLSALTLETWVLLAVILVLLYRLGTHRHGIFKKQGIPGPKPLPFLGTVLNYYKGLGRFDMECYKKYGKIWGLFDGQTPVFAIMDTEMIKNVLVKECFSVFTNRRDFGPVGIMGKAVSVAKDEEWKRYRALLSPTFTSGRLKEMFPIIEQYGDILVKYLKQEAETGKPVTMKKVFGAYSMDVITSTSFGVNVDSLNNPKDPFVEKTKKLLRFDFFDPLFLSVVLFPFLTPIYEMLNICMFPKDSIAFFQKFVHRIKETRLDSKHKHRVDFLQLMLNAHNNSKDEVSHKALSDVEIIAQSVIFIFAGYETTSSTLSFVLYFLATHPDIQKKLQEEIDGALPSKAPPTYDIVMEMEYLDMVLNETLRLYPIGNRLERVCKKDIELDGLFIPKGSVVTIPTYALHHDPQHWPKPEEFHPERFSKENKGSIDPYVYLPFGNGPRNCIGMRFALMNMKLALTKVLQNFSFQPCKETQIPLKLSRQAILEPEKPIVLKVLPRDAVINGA

With `C[C@]12CCC(=O)C=C1CC[C@@H]1[C@@H]2CC[C@@]2(C)[C@H]1CC[C@]2(C)O` the AC50 [1] was 3.82 µM (active) and 2.41 µM (active) and 2.57 µM (active).
`CCNc1nc(NC(C)C)nc(SC)n1` was tested, and the outcome [2] was “inactive”, the AC50 (rat CYP3A1, gene 25642) was 6.58 µM (active) and the outcome [3] was “inactive”.
With `CCC(C)(CC)c1cc(NC(=O)c2c(OC)cccc2OC)on1` the AC50 [4] was 0.981 µM (active).
For `Clc1ccc(C(Cl)(Cl)Cl)cc1`, the outcome [5] was “inactive”.
In the case of `O=C(O)C(F)(F)C(F)(F)C(F)(F)C(F)(F)C(F)(F)C(F)(F)C(F)(F)C(F)(F)C(F)(F)F`, the outcome [5] is reported as “inactive”.
With `O=C(O)C(F)(F)C(F)(F)C(F)(F)C(F)(F)C(F)(F)C(F)(F)C(F)(F)C(F)(F)F` the outcome [6] was “inactive”.
`CC1=C2C[C@H]3[C@@H](CC=C4C[C@@H](O)CC[C@@]43C)[C@@H]2CC[C@]12O[C@@H]1C[C@H](C)CN[C@H]1[C@H]2C` was tested, and the outcome [6] was “inactive”.
`Cc1ccccc1CO[C@@H]1C[C@@]2(C(C)C)CC[C@]1(C)O2` was tested, and the outcome [3] was “inactive”.
With `CC(C)(c1ccccc1)c1ccc(O)cc1` the outcome (Caspase-3 (Homo sapiens)) was “inactive”.

— PubChem BioAssay (EPA / NIEHS)
